Experimental data: PubChem BioAssay (NCATS)
Several values for one entry are separate records, joined by “and”; a condition that tells them apart may be missing. Equal entries are not always repeated. Inconclusive results are not listed. Activity calls are given as the source filed them. Unless noted, the call rests on the fitted dose curve.

Tests used:
[1] = target: Cytochrome P450 3A4 (Homo sapiens) (UniProt P08684); assay: qHTS Assay for Inhibitors and Substrates of Cytochrome P450 3A4 (AID 884; active means well fitted curve in the direction sought with a large enough effect; an effect the other way counts as inactive or inconclusive; further: on the % scale 0 is the no-effect control and ±100 the full control effect; nearly all actives have a fitted effect of over 50% in size)
Chain of Cytochrome P450 3A4 (Homo sapiens) (P08684 whole entry, looked up): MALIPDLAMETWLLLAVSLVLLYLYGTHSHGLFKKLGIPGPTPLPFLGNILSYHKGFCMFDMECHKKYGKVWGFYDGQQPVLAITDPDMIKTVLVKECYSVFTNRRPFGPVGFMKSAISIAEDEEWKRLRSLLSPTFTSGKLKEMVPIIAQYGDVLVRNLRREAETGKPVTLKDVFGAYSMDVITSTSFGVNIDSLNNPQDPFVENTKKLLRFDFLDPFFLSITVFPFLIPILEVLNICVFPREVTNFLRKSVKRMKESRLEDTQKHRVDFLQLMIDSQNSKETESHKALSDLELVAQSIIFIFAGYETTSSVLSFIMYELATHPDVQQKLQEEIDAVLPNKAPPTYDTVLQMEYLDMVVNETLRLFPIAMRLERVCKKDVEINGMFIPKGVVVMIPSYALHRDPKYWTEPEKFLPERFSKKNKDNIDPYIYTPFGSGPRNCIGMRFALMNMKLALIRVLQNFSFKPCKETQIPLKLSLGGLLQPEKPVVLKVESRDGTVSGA
Method in brief: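 20 nM human CYP3A4 with 25 uM Luciferin-PPXE (at KM) in 200 mM KPO4, preincubated 10 min with compound; NADPH regeneration started a 60 min RT reaction. Luciferin detected by luminescence, normalized to 57 uM ketoconazole as full inhibition.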

[2] = Confirmation and Secondary Assay for Modulators of Hemoglobin Beta Chain Splicing at IVS2 705 locus (AID 930; active means well fitted curve in the direction sought with a large enough effect; an effect the other way counts as inactive or inconclusive;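 further: HeLa cells stably expressing the EGFP-705 splicing reporter; GFP fluorescence per well restored by corrected splicing of the IVS2-705 intron in EGFP; % of control where 0% means no effect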)
Method in brief: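 Splice-correction reporter: EGFP cDNA split by beta-globin intron 2 bearing the 705 mutation, stably in HeLa. Compound incubation 2 days, 37C; fluorescent objects 5-250 µm summed per well.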

[3] = qHTS Assay for Lipid Storage Modulators (AID 1519); conditions: Drosophila S3 cells, BODIPY lipid droplet/cell ratio, laser cytometry, cells loaded with oleic acid; for activity change, negative = inhibition: at 57.5 µM (top of the series); further: potency means the concentration at half of the fitted maximal effect; on activity change, negative = inhibition: on the % scale 0 is the no-effect control and ±100 the full control effect
Method in brief: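 Cells seeded at 5,000 per well were treated with compounds over a concentration series and loaded with oleic acid (400 uM, as added). Lipid droplet fluorescence (488 nm excitation, 500-530 nm channel) was read by laser-scanning cytometry and normalized to 20 uM Triacsin C.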

[4] = target: Cytochrome P450 3A4 (Homo sapiens) (UniProt P08684); assay: qHTS Assay for Activators of Cytochrome P450 3A4 (AID 885; active means well fitted curve in the direction sought with a large enough effect; an effect the other way counts as inactive or inconclusive; further: nearly all actives have a fitted effect of over 65% in size)
Method in brief: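 Quantitative HTS format: compounds preincubated with 20nM human CYP3A4 and Luciferin-PPXE substrate at KM, reaction started by NADPH regeneration, stopped after 60 min, luciferase luminescence read 20 min later.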

[5] = Confirmation and Secondary Assay for Modulators of Hemoglobin Beta Chain Splicing at IVS2 654 locus (AID 910; active means well fitted curve in the direction sought with a large enough effect; an effect the other way counts as inactive or inconclusive;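 further: per-well total GFP intensity by laser scanning cytometry after 2-day treatment; % of control where 0% means no effect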)
Method in brief: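 HeLa cells stably carrying EGFP interrupted by mutant beta-globin IVS2-654 intron (CMV-driven) were treated with compound for 2 days at 37C; corrected splicing was scored as total peak GFP intensity per well (488 nm excitation, 500-520 nm emission).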

[6] = target: Cytochrome P450 2D6 (Homo sapiens) (UniProt P10635); assay: Cytochrome P450 family 2 subfamily D member 6 (CYP2D6) small molecule antagonists: luciferase biochemical (cell-free) qHTS assay (AID 1645840; active means well fitted curve in the direction sought with a large enough effect in the repeat runs; an effect the other way counts as inactive or inconclusive; further: nearly all actives have a fitted effect of over 55% in size; further: potency means the concentration at half of the fitted maximal effect; on activity change, negative = inhibition: on the % scale 0 is the no-effect control and ±100 the full control effect)
Chain of Cytochrome P450 2D6 (Homo sapiens) (P10635 whole entry, looked up): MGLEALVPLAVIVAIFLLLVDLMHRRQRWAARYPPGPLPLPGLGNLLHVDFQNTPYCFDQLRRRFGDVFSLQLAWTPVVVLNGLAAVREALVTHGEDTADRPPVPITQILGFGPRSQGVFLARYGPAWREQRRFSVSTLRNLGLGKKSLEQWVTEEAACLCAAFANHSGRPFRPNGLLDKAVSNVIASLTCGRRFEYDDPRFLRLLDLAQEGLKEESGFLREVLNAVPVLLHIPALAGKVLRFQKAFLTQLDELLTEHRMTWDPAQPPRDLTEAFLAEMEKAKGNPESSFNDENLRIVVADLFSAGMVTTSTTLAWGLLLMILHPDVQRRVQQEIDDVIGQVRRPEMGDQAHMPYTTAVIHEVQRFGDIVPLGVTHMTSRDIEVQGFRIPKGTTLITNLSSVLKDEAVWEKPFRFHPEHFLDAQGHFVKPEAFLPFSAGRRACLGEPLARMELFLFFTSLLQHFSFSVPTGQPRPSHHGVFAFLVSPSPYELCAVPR
Method in brief: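 P450-Glo luminescent screen: recombinant CYP2D6 enzyme–proluciferin substrate mix preincubated with compound 10 min at room temperature, then NADPH regeneration added for 1 h at room temperature. Detection reagent added for 20 min; luciferin light read as relative luminescence units.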

[7] = Confirmatory qHTS to identify inhibitors of SARS-CoV-2 cell entry (AID 1645844); further: nearly all actives have a fitted effect of over 45% in size; further: potency means the concentration at half of the fitted maximal effect; on activity, negative = inhibition: on the % scale 0 is the no-effect control and ±100 the full control effect
Method in brief: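 HEK293-ACE2 cells (Expi293F stably expressing human ACE2) were pretreated with compounds for 1 hr at 37C, then infected with MLV-based particles carrying Wuhan-Hu-1 spike (C-terminal 19-aa truncation). Luciferase luminescence read after 48 hr; normalized to spike PP (100%) and bald PP (0%).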

[8] = Cytotoxicity counterscreen for inhibitors of SARS-CoV-2 cell entry (AID 1645845); conditions: outcome: dose series up to 57.1 µM unless noted; further: nearly all actives have a fitted effect of over 50% in size
Method in brief: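 Expi293F/hACE2 cells seeded overnight; cpd pin-transferred in DMSO, 1 h preincubation, + media, 48 h 37 C 5% CO2; ATPLite 1step luminescence; normalized to cells and no cells.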

[9] = Primary qHTS to identify inhibitors of SARS-CoV-2 cell entry (AID 1645846); conditions: SARS-CoV-2 pseudovirus cell entry assay, luminescence; activity change, negative = inhibition: at 57.1 µM (top of the series) unless noted; further: nearly all actives have a fitted effect of over 45% in size; further: potency means the concentration at half of the fitted maximal effect
Method in brief: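 Inhibition of spike-mediated entry was scored in human ACE2-transfected Expi293F cells. Particles were MLV-pseudotyped with Wuhan-Hu-1 S carrying a 19-aa C-terminal deletion; signal was luciferase after two days, scaled between spike PP and fusion-protein-free PP.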

[10] = VSVG counterscreen qHTS to identify inhibitors of SARS-CoV-2 cell entry (AID 1645847); further: nearly all actives have a fitted effect of over 65% in size; further: potency means the concentration at half of the fitted maximal effect; on activity change, negative = inhibition: on the % scale 0 is the no-effect control and ±100 the full control effect
Method in brief: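 Luminescence from a luciferase reporter, normalised to bald particle and VSV-G pseudotyped particle wells, is the read-out. Cells are HEK293 expressing human ACE2, exposed to compound 1 h before a 48 h particle infection at 37 °C.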

[11] = target: Glutathione peroxidase 1 (Homo sapiens) (UniProt P07203); assay: Primary qHTS Assay for Inhibitors of Recombinant Selenoprotein Glutathione Peroxidase 1 (GPX1) (AID 1845191; active means well fitted curve in the direction sought with a large enough effect; an effect the other way counts as inactive or inconclusive; further: on the % scale 0 is the no-effect control and ±100 the full control effect; nearly all actives have a fitted effect of over 65% in size)
Chain of Glutathione peroxidase 1 (Homo sapiens) (P07203 whole entry, looked up): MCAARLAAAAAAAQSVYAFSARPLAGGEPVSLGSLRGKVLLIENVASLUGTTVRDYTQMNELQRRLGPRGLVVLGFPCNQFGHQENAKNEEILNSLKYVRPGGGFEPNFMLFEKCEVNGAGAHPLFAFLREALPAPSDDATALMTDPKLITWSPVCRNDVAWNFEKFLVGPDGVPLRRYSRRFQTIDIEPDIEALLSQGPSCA
Method in brief: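 Recombinant GPX1 (10 nM final) was preincubated with compound for 30 min at room temperature, then reacted with 1 mM GSH, 0.5 mM CHP, 0.5 mM NADPH and 100 nM glutathione reductase; NADPH fluorescence (340/450 nm) was read at 0 and 15 min.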

[12] = S16 Schwann cell PMP22 intronic element beta-lactamase assay (AID 624044); conditions: S16 rat Schwann cells, PMP22 element beta-lactamase FRET, 24 h; ratio activity, negative = inhibition: at 38.3 µM (top of the series) unless noted; further: potency means the concentration at half of the fitted maximal effect; nearly all actives have a fitted effect of over 15% in size
Method in brief: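 Rat S16 Schwann cells with beta-Lac driven by a PMP22 intronic element, compound-treated 24 h at 37 °C. LiveBLAzer FRET B/G read: 460 nm normalized to potassium clavulanate vs DMSO; 535 nm FRET as viability; concentration-effect curves classified.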

[13] = measured here: cell count channel max response
[14] = measured here: lipid channel max response

SMILES: CNc1ccccc1C(=O)O
- Potency [1]: inactive
- Potency [2]: inactive
- activity change, negative = inhibition [3]: -0.857% (inactive)
- max response [3, 13]: 25%
- max response [3, 14]: 25.4%

SMILES: CCCCC/C=C\C/C=C\C/C=C\C/C=C\CCCC(=O)O
- Potency [4]: inactive
- activity change, negative = inhibition [3]: -9.9% (inactive)
- max response [3, 13]: 20.2%
- max response [3, 14]: 8.84%

SMILES: NC(=NCCCC(N)C(=O)O)N[N+](=O)[O-] (centres undefined)
- Potency [5]: inactive
- activity change, negative = inhibition [3]: 0.218% (inactive)
- max response [3, 13]: -5.56%
- max response [3, 14]: -2.81%

SMILES: COc1cc(C2c3cc4c(cc3C(OC(C)=O)[C@H]3COC(=O)C23)OCO4)cc(OC)c1OC (some centres undefined)
- Potency [4]: inactive
- Potency [5]: inactive
- Potency [2]: inactive
- activity change, negative = inhibition [3]: 0.38% (inactive) and 4.56% (inactive)
- max response [3, 13]: 26.1% and 10%
- max response [3, 14]: 22.6% and 16.4%

SMILES: CN(C)[C@@H]1C(=O)C(C(N)=O)C(=O)[C@@]2(O)C(=O)C3C(=O)c4c(O)ccc(Cl)c4[C@@](C)(O)C3C[C@@H]12 (some centres undefined)
- Potency [6]: inactive

SMILES: C=C1C[C@H]2C=Nc3cc(OCCCOc4cc5c(cc4OC)C(=O)N4CC(=C)C[C@H]4C=N5)c(OC)cc3C(=O)N2C1
- Potency [7]: 0.0015 µM (active)
- Potency [8]: inactive
- activity change, negative = inhibition [9]: -62%
- Potency [10]: 0.0014 µM (active)

SMILES: CC(=O)OC1CC2C(C)(C)C(O)C=C[C@@]2(C)C2CC[C@]3(C)C(=CC(=O)OC3c3ccoc3)[C@]12C (some centres undefined)
- Potency [4]: inactive
- Potency [5]: inactive
- Potency [2]: inactive
- activity change, negative = inhibition [3]: 6.31% (inactive)
- max response [3, 13]: -2.89%
- max response [3, 14]: 6.06%

SMILES: COc1cc2c(cc1OC)[C@@H]1C(=O)c3ccc4oc(C(C)C)cc4c3OC1CO2 (some centres undefined)
- Potency [2]: inactive
- Potency [3]: 2.51 µM (active)
- max response [3, 13]: -28.2%
- max response [3, 14]: -80.9%

SMILES: CCN1CCN(C(c2ccc(Cl)cc2)c2ccc(Cl)cc2)CC1
- Potency [6]: 0.952 µM (active)
- Potency [11]: inactive

SMILES: O=c1c(-c2ccc(O)cc2)coc2c([C@@H]3O[C@H](CO)[C@@H](O)[C@H](O)[C@H]3O)c(O)ccc12
- Potency [7]: inactive
- Potency [8]: inactive
- activity change, negative = inhibition [9]: -22.1%

SMILES: CN1CC(CNC(=O)OCc2ccccc2)CC2c3cccc4c3c(cn4C)CC21 (centres undefined)
- Potency [5]: inactive
- Potency [2]: inactive
- activity change, negative = inhibition [3]: 7.09% (inactive)
- max response [3, 13]: -1.98%
- max response [3, 14]: 5.84%

SMILES: Cc1cc(/C=c2/sc3nc4ccccc4n3c2=O)c(C)n1-c1ccccc1
- Potency [7]: 0.0341 µM (active)
- Potency [8]: inactive
- activity change, negative = inhibition [9]: -93.9%
- Potency [10]: 0.0681 µM (active)

SMILES: Oc1ccc2c3c1OC1C(O)CC[C@]4(O)C(C2)N(CC2CCC2)CC[C@]314 (some centres undefined)
- Potency [5]: inactive
- Potency [2]: inactive
- activity change, negative = inhibition [3]: -5.68% (inactive)
- max response [3, 13]: 13.5%
- max response [3, 14]: 9.11%

SMILES: CCC(C)C(=O)O[C@@H]1C[C@@]2(C)C(c3ccoc3)OC(=O)CC23OC2(C)O[C@@]14[C@@]1(C)C(CC(=O)OC)C5(C)CC1(O)C(O)(C5OC(=O)C1(C)OC1C)C(OC(C)=O)[C@@]34O2 (some centres undefined)
- Potency [4]: inactive
- Potency [5]: inactive
- Potency [2]: inactive
- activity change, negative = inhibition [3]: 5.34% (inactive)
- max response [3, 13]: -2.48%
- max response [3, 14]: 2.6%

SMILES: C=C(C)C1CNC(C(=O)O)C1CC(=O)O (centres undefined)
- Potency [1]: inactive
- Potency [5]: inactive
- Potency [2]: inactive
- activity change, negative = inhibition [3]: 6.75% (inactive)
- max response [3, 13]: 5.93%
- max response [3, 14]: 13%

SMILES: CN1C2CC(OC(=O)C(CO)c3ccccc3)CC1C(O)C2 (centres undefined)
- Potency [1]: inactive
- Potency [5]: inactive
- Potency [2]: inactive
- activity change, negative = inhibition [3]: 5.64% (inactive)
- max response [3, 13]: 7.52%
- max response [3, 14]: 14.4%

SMILES: COc1cccc2c1C(=O)c1c(O)c3c(c(O)c1C2=O)C[C@@](O)(/C(CO)=N/NC(=O)CCCCCN1C(=O)C=CC1=O)C[C@@H]3O[C@H]1C[C@H](N)[C@H](O)[C@H](C)O1
- Potency [7]: 0.429 µM (active)
- Potency [10]: 0.341 µM (active)

SMILES: Cc1noc(C)c1-c1ccc(-c2cc(C(N)=O)c(NC(N)=O)s2)c(O[C@H]2CCNC2)c1
- Potency [8]: inactive

SMILES: CO[C@@H]1[C@@H](O)[C@H](O)[C@@H](n2c3c(Cl)cccc3c3c4c(c5c6cccc(Cl)c6[nH]c5c32)C(=O)NC4=O)O[C@H]1CO
- Potency [7]: 0.961 µM (active)
- Potency [10]: 0.857 µM (active)

SMILES: C[C@@]12C(=O)OC(=O)[C@]1(C)[C@H]1CC[C@@H]2O1
- Potency [12]: 3.37 µM (active)
- Potency [7]: 4.82 µM (active)
- Potency [9]: 8.91 µM (active)
- Potency [10]: 3.04 µM (active)

SMILES: O=C1NC(=O)[C@@H](c2c[nH]c3ccccc23)[C@H]1c1cn2c3c(cccc13)CCC2
- Potency [7]: 7.64 µM (active)
- Potency [10]: 1.52 µM (active)

SMILES: COc1cc(F)ccc1-c1ncnc(Nc2cccc(CS(C)(=N)=O)c2)n1 (centres undefined)
- Potency [7]: 3.83 µM (active)
- Potency [10]: 4.29 µM (active)

SMILES: C=CC(=O)Nc1cccc(Nc2nc(Nc3ccc(OCCOC)cc3)ncc2F)c1
- Potency [7]: 6.81 µM (active)
- Potency [8]: inactive
- Potency [10]: 4.82 µM (active)

SMILES: Cn1cc(C2=C(c3cn(C)c4cc([N+](=O)[O-])ccc34)C(=O)NC2=O)c2ccccc21
- Potency [7]: 1.71 µM (active)
- Potency [10]: 1.08 µM (active)

SMILES: CCNCCS(=O)(=O)NC[C@@]1(c2ccccc2)SC(NC(=O)C(C)(C)C)=NN1C(=O)C(C)(C)C
- Potency [7]: 0.0607 µM (active)
- Potency [10]: 0.0541 µM (active)

SMILES: CN1CCC(c2c(O)cc(O)c3c(=O)cc(-c4ccccc4Cl)oc23)C1CO (centres undefined)
- Potency [7]: 3.04 µM (active)
- Potency [9]: 2.82 µM (active)
- Potency [10]: 2.41 µM (active)

SMILES: O=C(Nc1cccnc1)c1cc(-c2ccnc(F)c2)ccc1OCc1ccccc1
- Potency [7]: inactive
- Potency [8]: inactive
- Potency [10]: inactive

SMILES: CN(C)CCCOc1ccc(-c2ccc3ncc4c(c3c2)n(C2CCOCC2)c(=O)n4C)cn1
- Potency [7]: 5.91 µM (active)
- Potency [10]: 2.35 µM (active)
